Measured values published in PubChem BioAssay (NCATS).
Values joined by “and” are separate entries in the source; they are usually repeats but may differ in a detail not shown here. Identical values can stand only once. Results filed as inconclusive are left out. Where a call stands in place of a potency, no number is given. Active and inactive are the calls of the source. Unless noted, calls come from the whole dose curve; as a rule, active = well fitted curve in the direction sought with a large enough effect; inconclusive = small, poorly fitted or top-dose-only effect, or another doubt; inactive = no such curve, though single readings can be large; an effect the other way counts as inactive or inconclusive.

Experiments:
[1] = qHTS assay for small molecule antagonists of retinoid X receptor alpha signaling (AID 588546; active = well fitted inhibition curve with a large enough effect in the signal ratio, with a control signal flat, not every such curve was filed as active; the % refers to the signal ratio;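 note: cells stimulated with 9-cis-retinoic acid as agonist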); settings: HEK293T RXRa-UAS-bla, beta-lactamase ratio, antagonist mode; measured here: W530 green channel, cytotoxicity proxy
In short: (§1)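 Beta-lactamase reporter inhibition, read as CCF4 fluorescence ratio (ex 405, em 460/530 nm) after 2 h at RT. HEK293T UAS-bla cells, 2500/well, were stimulated with 9-cis-RA at 500 or 100 nM final alongside test compound for 18 h at 37 C.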

[2] = target: Retinoic acid receptor RXR-alpha (Homo sapiens) (UniProt P19793); test: as above; settings: HEK293T RXRa-UAS-bla, beta-lactamase ratio, antagonist mode
In short: as §1

[3] = target: Voltage-gated inwardly rectifying potassium channel KCNH2 (Homo sapiens) (UniProt Q12809); test: qHTS Assay for Small Molecule Inhibitors of the Human hERG Channel Activity (AID 588834); settings: U2OS BacMam hERG, FluxOR thallium flux fluorescence; series mostly up to 46.1 µM;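 note: top concentration of the series differs between compounds; lower thallium flux fluorescence means stronger hERG block; nearly all actives have a fitted effect of over 50% in size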
In short: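 U2OS cells transduced with hERG via BacMam (MOI ~100), plated 2000/well, loaded with FluxOR thallium dye, compound ~10 min, then stimulation buffer; fluorescence decrease read kinetically; AC50 from Hill fits.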

[4] = target: Luciferin 4-monooxygenase (Photinus pyralis) (UniProt P08659); test: Biochemical firefly luciferase enzyme assay for NPC (AID 624030);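 note: purified P. pyralis luciferase at 10 nM with luciferin and ATP substrate; nearly all actives have a fitted effect of over 70% in size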; settings: purified P. pyralis luciferase, luminescence, 5 min; series mostly up to 58.6 µM
In short: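 Purified P. pyralis luciferase at 10 nM in 50 mM Tris Acetate (final), luminescence read within 5 minutes of enzyme addition to compounds. Activity normalised to PTC124 versus DMSO; concentration-response curves classed by r2, magnitude and activity.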

[5] = S16 Schwann cell viability assay (CellTiter-Glo assay) (AID 624031); settings: S16 rat Schwann cells viability, 24 h; series mostly up to 57.5 µM;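 note: cellular ATP luminescence as a viability measure; nearly all actives have a fitted effect of over 70% in size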
In short: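 Native S16 rat Schwann cells, 500-750 cells/well in DMEM with 10% FBS, dosed with compound after overnight culture and incubated 24h at 37 degree Celsius/5% CO2. Viability by CellTiter-Glo luminescence; % activity normalized to no-cell wells and DMSO-treated cells.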

[6] = S16 Schwann cell PMP22 intronic element beta-lactamase assay (AID 624044; calls by dose curve; note: nearly all actives have a fitted effect of over 15% in size); settings: S16 rat Schwann cells, PMP22 element beta-lactamase FRET, 24 h; series mostly up to 38.3 µM
In short: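 Rat S16 Schwann cells with beta-Lac driven by a PMP22 intronic element, compound-treated 24 h at 37 °C. LiveBLAzer FRET B/G read: 460 nm normalized to potassium clavulanate vs DMSO; 535 nm FRET as viability; concentration-effect curves classified.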

[7] = target: Thyroid hormone receptor beta (Homo sapiens) (UniProt P10828); test: qHTS assay for small molecule antagonists of thyroid hormone receptor beta signaling (AID 588547; active = well fitted inhibition curve with a large enough effect in the signal ratio, with a control signal flat, not every such curve was filed as active; the % refers to the signal ratio;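 note: cells stimulated with 0.4 nM T3 agonist during compound exposure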); settings: TR-UAS-bla HEK293, beta-lactamase ratio, antagonist mode, 18 h
In short: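 TR-UAS-bla GripTite HEK293 cells in 2% charcoal/dextran FBS medium; compounds 0.59 nM to 92 uM with T3 at 0.4nM final, 18 h at 37 C. Beta-lactamase read by CCF4 fluorescence (460/530 nm); Hill fits gave IC50 and efficacy.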

[8] = S16 Schwann cell PMP22 intronic element firefly luciferase assay (AID 624032); settings: S16 rat Schwann cells, PMP22 element FLuc, 24 h; series mostly up to 57.5 µM; note: nearly all actives have a fitted effect of over 30% in size; note: potency is the fitted concentration of half-maximal effect
In short: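 Rat S16 Schwann cells stably carrying firefly luciferase driven by a PMP22 intronic element, in 10% FBS, treated 24 h at 37 C. ONE-Glo luminescence normalized to PTC124 control and DMSO (0%); curves classed by r2, magnitude and activity.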

[9] = target: Glutaminase kidney isoform, mitochondrial (Homo sapiens) (UniProt O94925); test: qHTS for Inhibitors of Glutaminase (GLS): LOPAC Validation (AID 624146); settings: glutaminase enzyme activity inhibition; series mostly up to 46.1 µM; note: nearly all actives have a fitted effect of over 60% in size; note: potency is the fitted concentration of half-maximal effect
In short: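 Compounds were pin-transferred onto hKGA, after which L-glutamine (1 mM solution) and a detection mix of glutamate oxidase, HRP and Amplex Red were added. Initial and 30 min RT fluorescence reads were collected.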

[10] = qHTS of Trypanosoma Brucei Inhibitors: LOPAC Validation (AID 624147); settings: purified enzyme assay, luminescence, 45 min; series mostly up to 57.5 µM
In short: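 Luminescent Kinase-Glo Plus end-point after 45 min room-temperature reaction of T. brucei pyruvate kinase started with 130 uM ADP (final). Buffer TEA 50 mM pH 7.2 with KCl, MgCl2, BSA, Tween-20; titration-based qHTS with fitted concentration-effect curves.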

Sequence of Thyroid hormone receptor beta (Homo sapiens) (P10828 whole entry, looked up): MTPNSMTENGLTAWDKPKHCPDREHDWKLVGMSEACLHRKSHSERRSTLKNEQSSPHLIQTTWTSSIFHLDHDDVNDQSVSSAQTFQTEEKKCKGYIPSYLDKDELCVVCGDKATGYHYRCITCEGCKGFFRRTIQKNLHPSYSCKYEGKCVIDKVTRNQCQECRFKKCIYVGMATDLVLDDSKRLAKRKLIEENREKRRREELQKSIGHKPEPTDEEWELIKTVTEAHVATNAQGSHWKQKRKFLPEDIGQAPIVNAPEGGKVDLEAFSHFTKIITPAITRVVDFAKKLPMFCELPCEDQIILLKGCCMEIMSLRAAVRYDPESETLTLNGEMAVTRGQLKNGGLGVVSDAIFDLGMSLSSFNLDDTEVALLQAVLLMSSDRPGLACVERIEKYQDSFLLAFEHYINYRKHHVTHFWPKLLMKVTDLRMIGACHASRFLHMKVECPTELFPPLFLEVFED
Sequence of Luciferin 4-monooxygenase (Photinus pyralis) (P08659 whole entry, looked up): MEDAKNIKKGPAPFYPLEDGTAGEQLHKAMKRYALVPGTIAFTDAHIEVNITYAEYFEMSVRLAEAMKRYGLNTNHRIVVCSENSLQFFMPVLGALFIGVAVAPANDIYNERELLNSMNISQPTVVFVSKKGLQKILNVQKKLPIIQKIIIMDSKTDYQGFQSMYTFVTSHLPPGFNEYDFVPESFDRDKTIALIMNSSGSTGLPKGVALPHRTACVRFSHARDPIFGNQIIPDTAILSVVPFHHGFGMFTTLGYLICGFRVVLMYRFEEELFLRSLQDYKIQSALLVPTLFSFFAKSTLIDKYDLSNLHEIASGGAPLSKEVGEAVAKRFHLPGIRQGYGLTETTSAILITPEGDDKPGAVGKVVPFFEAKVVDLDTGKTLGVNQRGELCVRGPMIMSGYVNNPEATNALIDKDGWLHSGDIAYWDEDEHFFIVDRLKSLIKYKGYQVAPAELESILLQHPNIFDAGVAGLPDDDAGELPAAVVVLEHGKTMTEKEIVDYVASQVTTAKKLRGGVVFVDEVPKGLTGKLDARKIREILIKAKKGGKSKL
Sequence of Retinoic acid receptor RXR-alpha (Homo sapiens) (P19793 whole entry, looked up): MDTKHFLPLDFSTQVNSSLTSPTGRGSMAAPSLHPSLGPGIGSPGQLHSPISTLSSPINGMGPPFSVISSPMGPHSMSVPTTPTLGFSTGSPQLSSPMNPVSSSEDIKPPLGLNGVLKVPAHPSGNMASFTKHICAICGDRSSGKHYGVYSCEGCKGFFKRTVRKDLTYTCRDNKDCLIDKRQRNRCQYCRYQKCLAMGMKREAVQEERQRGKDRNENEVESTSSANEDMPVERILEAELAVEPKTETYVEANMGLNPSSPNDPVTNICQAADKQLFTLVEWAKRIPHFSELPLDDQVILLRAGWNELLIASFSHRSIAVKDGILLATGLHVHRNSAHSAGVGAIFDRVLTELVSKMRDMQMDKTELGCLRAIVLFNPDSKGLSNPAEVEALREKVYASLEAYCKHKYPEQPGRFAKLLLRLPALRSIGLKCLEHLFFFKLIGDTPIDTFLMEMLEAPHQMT
Sequence of Voltage-gated inwardly rectifying potassium channel KCNH2 (Homo sapiens) (Q12809 whole entry, looked up): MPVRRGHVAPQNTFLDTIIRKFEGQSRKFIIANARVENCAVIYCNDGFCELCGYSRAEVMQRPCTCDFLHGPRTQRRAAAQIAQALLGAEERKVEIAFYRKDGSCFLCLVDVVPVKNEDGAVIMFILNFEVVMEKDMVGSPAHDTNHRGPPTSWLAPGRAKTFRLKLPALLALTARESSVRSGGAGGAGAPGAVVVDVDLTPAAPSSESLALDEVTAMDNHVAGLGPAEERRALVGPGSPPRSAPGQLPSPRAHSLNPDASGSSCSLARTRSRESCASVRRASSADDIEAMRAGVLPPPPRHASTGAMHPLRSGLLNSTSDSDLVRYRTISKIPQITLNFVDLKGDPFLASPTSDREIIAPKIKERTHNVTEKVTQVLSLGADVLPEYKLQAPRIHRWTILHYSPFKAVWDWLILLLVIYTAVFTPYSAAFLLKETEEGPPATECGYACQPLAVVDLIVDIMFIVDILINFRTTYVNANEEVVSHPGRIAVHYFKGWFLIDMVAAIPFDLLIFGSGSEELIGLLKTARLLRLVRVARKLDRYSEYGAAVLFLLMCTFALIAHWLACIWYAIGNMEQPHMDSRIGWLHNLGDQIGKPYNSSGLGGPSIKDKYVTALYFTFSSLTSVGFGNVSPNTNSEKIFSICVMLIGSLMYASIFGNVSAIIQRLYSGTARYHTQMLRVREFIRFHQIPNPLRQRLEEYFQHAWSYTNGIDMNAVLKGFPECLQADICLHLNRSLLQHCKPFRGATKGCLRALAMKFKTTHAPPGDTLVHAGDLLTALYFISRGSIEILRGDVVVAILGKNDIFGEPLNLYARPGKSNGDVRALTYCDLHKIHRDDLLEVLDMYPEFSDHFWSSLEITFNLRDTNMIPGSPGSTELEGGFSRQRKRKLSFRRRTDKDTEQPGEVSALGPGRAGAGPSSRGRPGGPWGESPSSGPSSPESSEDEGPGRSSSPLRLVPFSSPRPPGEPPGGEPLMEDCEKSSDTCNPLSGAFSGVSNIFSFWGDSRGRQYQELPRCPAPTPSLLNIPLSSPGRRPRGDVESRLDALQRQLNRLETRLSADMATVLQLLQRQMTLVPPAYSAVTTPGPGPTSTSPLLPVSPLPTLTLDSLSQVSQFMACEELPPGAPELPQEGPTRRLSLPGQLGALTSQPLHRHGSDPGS
Sequence of Glutaminase kidney isoform, mitochondrial (Homo sapiens) (O94925 whole entry, looked up, canonical isoform): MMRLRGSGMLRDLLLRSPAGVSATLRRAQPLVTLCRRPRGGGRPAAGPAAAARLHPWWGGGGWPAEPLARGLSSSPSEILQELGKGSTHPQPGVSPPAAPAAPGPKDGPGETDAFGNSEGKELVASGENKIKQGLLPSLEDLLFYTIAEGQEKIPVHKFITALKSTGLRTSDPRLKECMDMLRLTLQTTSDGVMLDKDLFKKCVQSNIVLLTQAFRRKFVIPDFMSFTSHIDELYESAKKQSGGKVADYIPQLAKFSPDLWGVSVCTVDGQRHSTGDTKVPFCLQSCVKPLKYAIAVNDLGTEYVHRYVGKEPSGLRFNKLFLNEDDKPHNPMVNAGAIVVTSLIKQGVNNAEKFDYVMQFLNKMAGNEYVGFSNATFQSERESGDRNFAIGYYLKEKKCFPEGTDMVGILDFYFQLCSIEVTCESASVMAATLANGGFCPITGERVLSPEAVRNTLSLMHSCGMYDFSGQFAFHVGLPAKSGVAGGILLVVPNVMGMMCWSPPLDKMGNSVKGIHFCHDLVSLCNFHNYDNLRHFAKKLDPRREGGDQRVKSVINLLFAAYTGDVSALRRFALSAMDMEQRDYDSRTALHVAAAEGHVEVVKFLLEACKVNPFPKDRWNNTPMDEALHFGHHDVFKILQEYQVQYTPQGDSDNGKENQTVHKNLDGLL

Structure (SMILES)	max response [1]	max response [2]	Potency [3]	Potency [4]	Potency [5]	Potency [6]	activity change % (negative = inhibition) [7]	Potency [8]	Potency [9]	outcome [10]
Oc1cccc(O)c1	-5.21%	1.73% (inactive)	inactive	inactive	inactive	inactive				
Cc1cccc(Nc2cc(Cl)nc(SCC(=O)O)n2)c1C	-6.52%	-6.08% (inactive)	inactive	inactive	inactive		-2.88% (inactive)	inactive		
CCCCCCCCCCCCOS(=O)(=O)O	-7.08% [middle of 4 runs]	6.26% (inactive) [middle of 4 runs]	inactive		inactive	inactive	-2.2% (inactive)	inactive		
NC(=O)N/N=C/c1ccc([N+](=O)[O-])o1	1.55% and -8.19%	5.86% (inactive) and 14.5% (inactive)	inactive		inactive	inactive	0.5% (inactive)	10.2 µM (active)		
O=C1c2c(O)cccc2Cc2cccc(O)c21	-14.8%	9.5% (inactive)	inactive	inactive	inactive		3.09% (inactive)	inactive		
CN(C)CCOC(C)(c1ccccc1)c1ccccn1 (stereo not given)	3.38%	-25.1% (inactive)	inactive				-6.28% (inactive)		inactive	
CNC(=O)Oc1ccc2c(c1)[C@]1(C)CCN(C)[C@@H]1N2C	-2.66%	1.77% (inactive)	inactive	inactive	inactive		3.24% (inactive)		10 µM (active)	inactive
